This note sets out measurements from PubChem BioAssay.

Assay [1] is described as follows: small molecules captured by biotinylated probe aFSTL3 – biochemical, small-molecule microarray, fluorescence 635/667, stem cell growth factor project, primary screen (AID 1064).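 Further: measures binding of the biotinylated anti-FSTL3 antibody to printed compounds.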 As to conditions: higher = more signal.
Assay [2] is described as follows: binders from COS7 lysate, DM2A8 probe, primary screen, torsin A project, cell lysate, small-molecule microarray, fluorescence 635/667 (AID 1065). Conditions: higher = more signal, COS7 lysate expressing mutant human TOR1A.
The nature of assay [3]: small molecules captured by biotinylated probe aFGF2 – biochemical, small-molecule microarray, fluorescence 635/667, stem cell growth factor project, primary screen (AID 1067).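 Further: measures binding of biotinylated aFGF2 protein to printed compounds on slides; z-score merges feature fluorescence and signal-to-noise across triplicate slides.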 As to conditions: higher = more signal.
Assay [4] can be described thus: small molecules captured by biotinylated probe aFGF10 – biochemical, small-molecule microarray, fluorescence 635/667, stem cell growth factor project, primary screen (AID 1071).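 Further: score merges 667 nm spot intensity and signal to noise from triplicate slides.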 Conditions: higher = more signal.
The target in assay [5] is Neurogenic locus notch homolog protein 2 (Homo sapiens) (UniProt Q04721). As to the kind of experiment: small molecules binding Notch2 protein – biochemical, small-molecule microarray, 635 nm fluorescence, stem cell growth factors, primary screen (AID 1073). Conditions: higher = more signal.
In assay [6] the target is Pro-neuregulin-1, membrane-bound isoform (Homo sapiens) (UniProt Q02297). As to the kind of experiment: small molecules binding neuregulin-1 protein – biochemical, small-molecule microarray, fluorescence 635/667, psychiatric disease protein project, primary screen (AID 1075).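 Further: score combines 667 nm spot fluorescence with signal to noise.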 Conditions: NRG1 binding, 635 nm fluorescence, higher = more signal.
Assay [7] has as its system Neuregulin-1 EGF-like domain. In words: small molecules binding NRG1 EGF domain – biochemical, small-molecule microarray, 635 nm fluorescence, primary screen (AID 1081).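 Further: binding of the protein to compounds printed on small-molecule microarray slides.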 As to conditions: higher = more signal.
A short description of assay [8]: FRG1 expression reporter modulators in myotubes – cell-based, C2C12 myotubes, firefly/Renilla luciferase, luminescence, FRG1 inhibition for FSHD, primary screen (AID 1084). As to conditions: FRG1 promoter luciferase, higher = more signal, called active from +8 up or from −8 down.
The nature of assay [9]: small molecules captured by biotinylated probe aFST – biochemical, small-molecule microarray, fluorescence 635/667, stem cell growth factor project, primary screen (AID 1086).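 Further: score merges 667 nm fluorescence with signal-to-noise of each printed compound spot.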 Conditions: higher = more signal.
Assay [10] is described as follows: binders of probe aHhip on microarray, primary screen, stem cell growth factor project, biochemical, small-molecule microarray, fluorescence 635/667 (AID 1087).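 Further: score merges spot fluorescence at 667nm with spot signal to noise ratio.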 Conditions: higher = more signal.
Assay [11] relates to PRMT1 (protein arginine N-methyltransferase 1). In words: small molecules binding arginine methyltransferase PRMT1 – biochemical, small-molecule microarray, 635 nm fluorescence, primary screen (AID 1088).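 Further: binding of Prmt1 protein to compounds spotted on small-molecule microarray slides.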 Conditions: higher = more signal.
Assay [12] in a line: growth effects on S. cerevisiae YJM789 – YJM789 clinical isolate, OD600, 24 h, basal, primary screen (AID 1089).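 Further: growth of clinical yeast isolate S. cerevisiae YJM 789 seeded 1000 cells per well; test concentration not given here.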 As to conditions: higher = more signal, called active from +8 up or from −8 down.
A short description of assay [13]: S. pombe growth modifiers, basal conditions – strain 972, OD600, 24 h, no modulator, primary screen (AID 1090).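 Further: basal condition with compound alone and no growth modifier present; test concentration not given here.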 As to conditions: S. pombe 972 growth, higher = more signal, called active from +8 up or from −8 down.
Assay [14] can be described thus: budding yeast growth modifiers under rapamycin – strain BY4716, OD600, 96 h, primary screen (AID 1091). Further: test concentration not given here. Conditions: S. cerevisiae BY4716 + rapamycin, higher = more signal, called active from +8 up or from −8 down.
The target of assay [15] is Torsin-1A-interacting protein 2 (Homo sapiens) (UniProt Q8NFQ8). As to the kind of experiment: small molecules binding lysate-expressed LULL1 – cell lysate, human LULL1 lysate, 635/667 nm fluorescence, primary screen (AID 1092).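 Further: score merges per-feature 667 nm fluorescence with signal-to-noise.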 Conditions: small-molecule microarray, hLULL1 lysate binding, 635 nm fluorescence; higher = more signal.
A short description of assay [16]: optical density change of DRC41 E. coli – strain DRC41, OD650, 24 h, E. coli filamentation project, primary screen (AID 1093).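 Further: MC1000 strain lacking acrAB efflux and sulA so SOS filamentation is blocked; test concentration not given here.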 Conditions: E. coli DRC41 growth, higher = more signal, called active from +8 up or from −8 down.
The nature of assay [17]: probe aLefty2 binding to arrayed compounds – biochemical, biotinylated probe, 635/667 nm fluorescence, primary screen (AID 1094).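 Further: score merges spot fluorescence near 667 nm with spot signal-to-noise ratio.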 As to conditions: small-molecule microarray, higher = more signal.
Assay [18] relates to Noggin (protein binding on small-molecule microarray). As to the kind of experiment: small molecules binding Noggin protein – biochemical, 635/667 nm fluorescence, primary screen (AID 1095).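 Further: score merges 667 nm feature fluorescence with signal to noise over triplicate slides.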 Conditions: 635 nm fluorescence, higher = more signal.
For assay [19], the target named is Neurogenic locus notch homolog protein 3 (Homo sapiens) (UniProt Q9UM47). As to the kind of experiment: small molecules binding NOTCH3 protein – biochemical, 635/667 nm fluorescence, primary screen (AID 1096). Conditions: small-molecule microarray, 635 nm fluorescence, higher = more signal.
A short description of assay [20]: probe aEGFR binding to arrayed compounds – biochemical, biotinylated probe, 635/667 nm fluorescence, primary screen (AID 1097).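 Further: probe is a biotinylated anti-EGFR antibody binding compounds printed on slides; score combines fluorescence near 667 nm and signal to noise of each spot.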 As to conditions: small-molecule microarray, higher = more signal.

Activity calls are given as the source filed them.

Torsin-1A-interacting protein 2 (Homo sapiens), sequence (Q8NFQ8 whole entry, looked up): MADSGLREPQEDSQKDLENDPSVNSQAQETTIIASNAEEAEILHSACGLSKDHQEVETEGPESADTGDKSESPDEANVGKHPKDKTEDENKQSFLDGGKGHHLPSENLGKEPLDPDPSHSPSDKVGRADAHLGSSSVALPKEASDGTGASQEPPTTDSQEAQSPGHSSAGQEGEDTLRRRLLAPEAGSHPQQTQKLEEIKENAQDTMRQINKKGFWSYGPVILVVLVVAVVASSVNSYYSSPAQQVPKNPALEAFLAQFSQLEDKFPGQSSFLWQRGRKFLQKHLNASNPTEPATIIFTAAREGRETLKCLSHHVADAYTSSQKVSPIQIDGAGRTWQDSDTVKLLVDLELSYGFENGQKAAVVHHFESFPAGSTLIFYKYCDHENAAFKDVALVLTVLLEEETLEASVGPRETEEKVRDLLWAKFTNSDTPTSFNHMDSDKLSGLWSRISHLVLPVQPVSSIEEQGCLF
Neurogenic locus notch homolog protein 3 (Homo sapiens), sequence (Q9UM47 whole entry, looked up): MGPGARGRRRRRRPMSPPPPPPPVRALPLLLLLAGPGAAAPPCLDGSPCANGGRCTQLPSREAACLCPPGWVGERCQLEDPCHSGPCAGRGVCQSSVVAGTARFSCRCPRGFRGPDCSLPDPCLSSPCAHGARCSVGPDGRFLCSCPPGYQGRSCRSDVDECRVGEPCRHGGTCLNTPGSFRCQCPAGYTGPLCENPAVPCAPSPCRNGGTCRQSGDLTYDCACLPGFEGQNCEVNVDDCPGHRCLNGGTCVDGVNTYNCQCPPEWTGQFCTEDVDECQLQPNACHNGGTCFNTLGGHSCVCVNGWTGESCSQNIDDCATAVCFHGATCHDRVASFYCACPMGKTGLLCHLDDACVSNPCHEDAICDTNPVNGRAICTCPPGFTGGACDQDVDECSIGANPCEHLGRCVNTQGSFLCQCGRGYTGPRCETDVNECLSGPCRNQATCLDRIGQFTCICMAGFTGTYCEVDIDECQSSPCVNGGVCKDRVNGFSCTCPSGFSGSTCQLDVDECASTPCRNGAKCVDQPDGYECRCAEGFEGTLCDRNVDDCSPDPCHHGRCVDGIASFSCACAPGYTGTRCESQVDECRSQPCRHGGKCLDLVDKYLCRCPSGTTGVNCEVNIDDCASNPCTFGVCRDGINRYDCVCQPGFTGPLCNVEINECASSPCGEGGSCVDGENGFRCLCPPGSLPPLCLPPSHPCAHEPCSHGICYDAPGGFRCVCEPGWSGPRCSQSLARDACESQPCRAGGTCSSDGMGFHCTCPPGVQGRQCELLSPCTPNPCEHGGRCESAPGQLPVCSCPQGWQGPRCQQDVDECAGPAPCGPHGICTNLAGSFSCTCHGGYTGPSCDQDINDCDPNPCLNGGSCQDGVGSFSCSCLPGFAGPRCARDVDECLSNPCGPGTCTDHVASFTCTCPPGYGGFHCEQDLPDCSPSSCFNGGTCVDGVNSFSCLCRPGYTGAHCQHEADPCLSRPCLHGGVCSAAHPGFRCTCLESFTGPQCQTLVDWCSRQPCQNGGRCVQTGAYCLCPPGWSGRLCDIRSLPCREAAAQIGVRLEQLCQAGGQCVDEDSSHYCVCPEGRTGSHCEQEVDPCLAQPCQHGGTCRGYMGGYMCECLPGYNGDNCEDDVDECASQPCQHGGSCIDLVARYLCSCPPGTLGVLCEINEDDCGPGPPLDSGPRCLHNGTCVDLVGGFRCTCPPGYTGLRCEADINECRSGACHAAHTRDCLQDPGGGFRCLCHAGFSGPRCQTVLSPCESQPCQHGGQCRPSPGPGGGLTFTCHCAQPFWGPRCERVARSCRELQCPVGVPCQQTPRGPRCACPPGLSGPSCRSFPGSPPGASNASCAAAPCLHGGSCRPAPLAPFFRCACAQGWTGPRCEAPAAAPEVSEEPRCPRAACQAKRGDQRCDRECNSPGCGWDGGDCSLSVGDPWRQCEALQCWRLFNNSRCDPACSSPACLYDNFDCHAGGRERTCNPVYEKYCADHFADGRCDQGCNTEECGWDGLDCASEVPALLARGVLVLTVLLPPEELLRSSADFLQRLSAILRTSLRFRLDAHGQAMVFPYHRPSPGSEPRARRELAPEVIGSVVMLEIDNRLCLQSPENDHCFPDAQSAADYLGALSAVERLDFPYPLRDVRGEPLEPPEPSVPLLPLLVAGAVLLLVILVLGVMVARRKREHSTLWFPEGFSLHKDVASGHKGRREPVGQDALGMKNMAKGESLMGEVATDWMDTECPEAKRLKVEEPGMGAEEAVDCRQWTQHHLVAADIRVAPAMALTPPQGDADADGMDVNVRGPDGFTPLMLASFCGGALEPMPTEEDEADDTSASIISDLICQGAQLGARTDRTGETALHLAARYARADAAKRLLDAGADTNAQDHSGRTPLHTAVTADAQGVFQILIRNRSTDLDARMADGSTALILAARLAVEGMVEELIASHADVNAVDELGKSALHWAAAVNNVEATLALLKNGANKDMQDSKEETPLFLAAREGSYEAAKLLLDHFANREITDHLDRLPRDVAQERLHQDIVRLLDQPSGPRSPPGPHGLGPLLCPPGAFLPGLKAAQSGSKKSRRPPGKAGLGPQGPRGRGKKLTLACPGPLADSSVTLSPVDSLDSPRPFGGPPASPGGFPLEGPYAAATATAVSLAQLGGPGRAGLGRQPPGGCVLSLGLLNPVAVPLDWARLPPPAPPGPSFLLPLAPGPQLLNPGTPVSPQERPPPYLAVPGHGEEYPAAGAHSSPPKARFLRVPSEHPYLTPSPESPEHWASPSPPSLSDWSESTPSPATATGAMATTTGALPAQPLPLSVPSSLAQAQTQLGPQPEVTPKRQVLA
Pro-neuregulin-1, membrane-bound isoform (Homo sapiens), sequence (Q02297 whole entry, looked up, the tested form may be a part, canonical isoform): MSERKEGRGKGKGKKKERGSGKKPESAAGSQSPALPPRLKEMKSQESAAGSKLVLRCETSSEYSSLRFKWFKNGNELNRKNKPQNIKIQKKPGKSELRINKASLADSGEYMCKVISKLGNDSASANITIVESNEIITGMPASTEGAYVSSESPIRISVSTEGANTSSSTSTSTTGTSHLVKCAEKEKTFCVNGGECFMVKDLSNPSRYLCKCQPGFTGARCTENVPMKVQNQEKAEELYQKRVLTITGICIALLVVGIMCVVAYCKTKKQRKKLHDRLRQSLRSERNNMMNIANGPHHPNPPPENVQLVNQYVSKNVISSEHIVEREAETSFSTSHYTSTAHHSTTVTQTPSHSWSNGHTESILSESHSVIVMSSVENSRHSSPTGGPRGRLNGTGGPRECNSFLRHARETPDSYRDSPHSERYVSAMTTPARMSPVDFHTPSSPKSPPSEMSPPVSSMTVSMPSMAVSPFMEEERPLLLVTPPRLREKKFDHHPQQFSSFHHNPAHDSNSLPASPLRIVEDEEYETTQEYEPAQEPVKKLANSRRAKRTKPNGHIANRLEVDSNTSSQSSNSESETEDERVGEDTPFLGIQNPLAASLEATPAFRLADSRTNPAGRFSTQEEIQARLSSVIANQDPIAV

Turning to `C=CCC(OC(C)=O)[C@@H]1[C@@H](N(Cc2cc3ccccc3o2)C(=O)c2ccc(-c3ccccc3)cc2)c2cc(OCCCO)ccc2N1C(=O)Cc1ccc(OC)cc1` (stereo not given in full), the composite z-score in [1] is -0.0413; in assay [2], -0.183; in [3] it was -0.0002; in assay [4], 0.248; in assay [5], 0.0777; in [6] it was 0.0526. The composite z-score in [7] was -0.353; in assay [9], 0.331; in assay [10], -0.189; in assay [11], -0.826; in assay [15], -0.299; in assay [17] it was -0.0766. The composite z-score in assay [18] was 0.18; in [19], -0.364; in [20] it was -0.0353. Besides, the z-score in assay [8] was -0.802 (inactive); in assay [12], 0.21 (inactive); in assay [13] it was 0.443 (inactive); in assay [14], 0.945 (inactive); in assay [16], -1.02 (inactive).

In the case of `O=C1OCC=C[C@H]2OC34C=CCN(c5ccc6ccccc6c5)C(=O)[C@H]3N(CCCCCO)C(=O)[C@@H]4[C@@H]12` (stereo not given in full), the composite z-score in assay [1] is 1.43; in [2] it was -0.964; in assay [3], -0.0407; in assay [4], -0.61; in [5], -0.994; in assay [6], 2.26. The composite z-score in assay [7] was 1.39; in assay [9] it was -0.356; in [10] it was -0.338; in assay [11], -0.6; in [15], 3.68; in assay [17], 0.306. The composite z-score in assay [18] was -1.65; in [19], -1.04; in assay [20], -0.177. The z-score in assay [8] is -0.139 (inactive); in [12], -0.594 (inactive); in [13], -0.955 (inactive); in [14], -0.515 (inactive); in assay [16], 0.198 (inactive).

For the compound `C=C(CCCC)/C(=C/C[C@H](OC(C)=O)c1ccc(OCCO)cc1)c1cc(C(=O)OC)ccc1OC`, the composite z-score in assay [1] is -0.321; in assay [2] it was -0.137; in [3], 0.0057; in assay [4] it was 0.674; in assay [5], -0.0254; in assay [6], 1.04. Moreover, the composite z-score in assay [7] is 1; in assay [9] it was -0.28; in assay [10] it was -0.179; in [11], 1.25; in assay [15], 2.36; in assay [17], -0.0238. For the same compound, the composite z-score was 0.917 in [18], 0.563 in [19] and -0.115 in [20]. The z-score in assay [8] was 8.65 (active); in [12] it was 0.966 (inactive); in assay [13], -0.628 (inactive); in assay [14], -0.59 (inactive); in [16] it was 0.54 (inactive).

With `CC(=O)N1CC(C(O)C2C=CC3C(=O)NC(=O)C3N2Nc2ccc(Cl)cc2Cl)c2ccccc21` (stereo not given), the composite z-score is 0.856 in [1]; -0.0312 in assay [2]; 0.203 in assay [3]; 0.925 in assay [4]; 1.28 in [5]; 1.7 in assay [6]. For the same compound, the composite z-score in assay [7] is 0.727; in assay [9], 0.496; in assay [10], 0.0854; in assay [11] it was 0.825; in assay [15], 2.74; in assay [17] it was 0.131. The composite z-score in [18] was -0.575; in assay [19], 0.91; in assay [20] it was -0.0594. Moreover, the z-score was 0.425 (inactive) in assay [8]; 1.14 (inactive) in assay [12]; 0.734 (inactive) in assay [13]; 1.81 (inactive) in assay [14]; -0.948 (inactive) in assay [16].

Turning to `CN(C)C(=O)[C@@]1(Cc2ccccc2N=[N+]=[N-])N=C(c2ccc(OCCCO)cc2)O[C@H]1c1ccccc1`, the composite z-score in assay [1] worked out at 0.657; in assay [2] it was 0.687; in assay [3], 0.0282; in [4] it was 0.359; in assay [5], 1.63; in [6], 1.2. The composite z-score in [7] came out at 1.32; in [9], 1.23; in assay [10], 0.294; in assay [11] it was 1.57; in assay [15], 3.38; in assay [17], 0.58. Besides, the values for the composite z-score in assay [18], in [19] and in assay [20] were -0.125, 1.12 and 0.35, respectively. Also, the z-score in [8] was -1.75 (inactive); in [12] it was 0.687 (inactive); in [13], -4.17 (inactive); in assay [14], 1.23 (inactive); in assay [16], 0.1 (inactive).
